Data on 42 molecules can be found in ChEMBL document CHEMBL5308541, “MAIP: An Open-Source Tool to Enrich High-Throughput Screening Output and Identify Novel, Druglike Molecules with Antimalarial Activity” (ACS Med Chem Lett, 2023).

As usually defined, the % Inhibition is the relative decrease from the control value, in per cent.

Structures are written as SMILES. The campaign covered roughly 150,000 compounds. About 540 (0.36%) showed an effect of 50% or more. This is one part of a sample in which strong results are shown more often than they occur.

For the assay, the system named is Plasmodium falciparum. The assay can be described thus: Primary screen in NF54 nanoGlo assay, in single point, at 2uM, 72h; a lower Z score goes with more inhibition. To be noted: timepoint 72 hour. The class given is functional, Erythrocyte.
In the case of `Cc1ocnc1CNC[C@H](O)c1ccc(Cl)c(Cl)c1`, the “% Inhibition” value worked out at 94% and the Z score is given as -18.67.

Regarding `Cn1nc(C(=O)Nc2cnc(CC3CC3)nc2)cc1C(F)(F)F`, the “% Inhibition” value amounted to 1% and the Z score is given as -0.26.

As to `CCCN1CCC(Nc2cc(C)nc3ccccc23)CC1`, the “% Inhibition” value amounted to 58% and the Z score is given as -8.81.

For the molecule `CCC(=O)N1CC[C@H](Nc2cc(C)nc3ccccc23)C1`, the “% Inhibition” value is listed as -8% and the Z score stood at 1.36.

In the case of `Cc1ccc2[nH]c(-c3cc4n(n3)CCN(c3ccnc(N)n3)C4)nc2c1C`, the “% Inhibition” value came out at 84% and the Z score is reported as -16.64.

As for `CN1CCC(N(C)C[C@H](Nc2ncnc3ccccc23)c2ccccc2)CC1`, the “% Inhibition” value stood at 98% and the Z score is -17.15.

Consider `C[C@](O)(CN1CCC(NCc2ccccc2)CC1)C(F)(F)F`, for which the “% Inhibition” value is -6% and the Z score is recorded as 0.96.

For the molecule `COc1ccccc1N1CCN(C2CCN(c3ccc(C(=O)N[C@@H](C)c4ccccc4)cc3)CC2)CC1`, the “% Inhibition” value is listed as -11% and the Z score is reported as 1.99.

Regarding `OC1(c2ccc(Cl)cc2)CCN(C[C@@H]2CCCN3CCCC[C@H]23)CC1`, the “% Inhibition” value was determined as 82% and the Z score was -16.27.

As to `CC(CCO)CNc1nc(NCC(C)CCO)c2ccccc2n1` (centres undefined), the “% Inhibition” value turned out to be 1% and the Z score is on record as -0.17.

For `COCCNc1nc(N[C@@H](C)c2ccccc2)c2ccccc2n1`, the “% Inhibition” value is listed as 52% and the Z score is recorded as -11.2.

`CCNc1nc(NCc2ccccc2)c2cn[nH]c2n1`: the “% Inhibition” value is listed as -6% and the Z score is recorded as 1.21.

With `CN1CCN(C2(CNc3ncc(F)c(N(C)C)n3)CCCCC2)CC1`, the “% Inhibition” value is listed as 7% and the Z score was -1.15.

With `Cc1noc(-c2cccc(NC(=O)c3ccccc3-c3ncc(-c4ccccc4)o3)c2)n1`, the “% Inhibition” value is -8% and the Z score amounted to 1.16.

Take `CN1CCN(C[C@H]2CCCN(CC(C)(C)N3CCOCC3)C2)CC1`: the “% Inhibition” value was -20% and the Z score is recorded as 3.47.

For `Cc1cccc2c(-c3n[nH]c4ncnc(N)c34)c[nH]c12`, the “% Inhibition” value was -3% and the Z score is on record as 0.47.

Consider `CC(C)CCC1CCCC1NCCCN1CCOCC1` (centres undefined), for which the “% Inhibition” value is 6% and the Z score is -1.29.

On to `COc1ccc2c(O)c(Br)c(C)nc2c1`, for which the “% Inhibition” value was 75% and the Z score is reported as -13.24.

As to `COc1ccc2nc3cc(Cl)ccc3c(O)c2c1`, the “% Inhibition” value is listed as 65% and the Z score was -9.86.

Consider `CNc1cc(C)nc2cc(OC)ccc12`, for which the “% Inhibition” value was -6% and the Z score is 0.97.

In the case of `COCCN1CCC[C@@]2(CCN(c3ccnc4cc(Cl)ccc34)C2)C1`, the “% Inhibition” value was found to be 99% and the Z score was -17.32.

On to `COCCN1CC[C@H](CN(C)c2ccnc3cc(Cl)ccc23)C1`, for which the “% Inhibition” value is given as 98% and the Z score is reported as -17.

Regarding `CN1CCC[C@@H]1CCNc1ncnc2cccc(F)c12`, the “% Inhibition” value is 9% and the Z score was -1.43.

As for `CCN(Cc1[nH]c2ccc(Cl)cc2c1C)CC1CCN(C2CCN(C)CC2)CC1`, the “% Inhibition” value worked out at 85% and the Z score is recorded as -14.61.

As for `CCN(Cc1cc(F)ccc1-n1cccn1)CC1CCN(C2CCN(C)CC2)CC1`, the “% Inhibition” value is recorded as 16% and the Z score is on record as -2.76.

`CCN(Cc1cnc(-c2ccccc2C)nc1)CC1CCN(C2CCN(C)CC2)CC1`: the “% Inhibition” value is -7% and the Z score turned out to be 1.18.

`CCN(Cc1cnn(-c2cccc(Cl)c2)c1)CC1CCN(C2CCN(C)CC2)CC1`: the “% Inhibition” value is 82% and the Z score is on record as -14.12.

Consider `CCN(Cc1cccc(OC2CCCC2)c1)CC1CCN(C2CCN(C)CC2)CC1`, for which the “% Inhibition” value was found to be 20% and the Z score is -3.46.

Take `COc1ccc2[nH]c(CN(Cc3cccnc3)CC3CCN(C4CCCC4)CC3)c(C)c2c1`: the “% Inhibition” value came to 1% and the Z score is reported as -0.23.

As for `Fc1ccc2ncnc(NC3CCN(C[C@H]4CCOC4)CC3)c2c1`, the “% Inhibition” value is reported as -10% and the Z score came out at 2.15.

Turning to `CN(CCCn1ccnc1)c1ccnc2cc(Br)ccc12`, the “% Inhibition” value is given as 99% and the Z score is reported as -17.18.

For the molecule `COc1cccc(-c2nc3cc(C#N)ccc3[nH]2)n1`, the “% Inhibition” value worked out at 0% and the Z score was 0.04.

As for `NCC1(O)CCN(c2ccnc3cc(F)c(Cl)cc23)CC1`, the “% Inhibition” value came to 95% and the Z score is listed as -20.37.

With `N#Cc1cccc(Cl)c1N1CCC(O)(CN)CC1`, the “% Inhibition” value is -3% and the Z score is listed as 0.43.

For the molecule `O[C@@]1(c2c[nH]nn2)CCN(c2ccnc3cc(Cl)ccc23)C1`, the “% Inhibition” value turned out to be 44% and the Z score is given as -6.63.

As to `Cn1c(NCc2ccc(N3N=C(c4ccccc4)C[C@H]3c3ccccc3)cc2)nc2ccccc21`, the “% Inhibition” value is reported as -11% and the Z score came out at 1.96.

Take `CN1CCN(CCOc2ccccc2CN2CC3CCC(C2)NC3)CC1` (centres undefined): the “% Inhibition” value was -1% and the Z score turned out to be 0.22.

Turning to `Cc1cnccc1N1CCCN(Cc2ccccc2OCCN2CCN(C)CC2)CC1`, the “% Inhibition” value stood at 96% and the Z score is -19.05.

Consider `C[C@H]1CCCN(CCOc2ccccc2CN2CCN(c3cccnc3)CC2)C1`, for which the “% Inhibition” value was -2% and the Z score is reported as 0.3.

For the molecule `O=C(NC[C@@H](CN1CCCC1)C1CC1)c1ccnn1CC(F)(F)F`, the “% Inhibition” value is listed as -1% and the Z score came out at 0.12.

`C[C@@H](CS(C)(=O)=O)N(C)c1ncnc2cccc(F)c12`: the “% Inhibition” value is reported as 6% and the Z score is given as -1.06.

As for `C[C@H]1CCCN(CCNC(=O)c2ccc(-c3ccc4c(=O)[nH]ccc4c3)cc2)C1`, the “% Inhibition” value was 67% and the Z score is recorded as -11.64.
